Measurements reported in PubChem BioAssay (EPA / NIEHS).
Several values for one entry are separate records, joined by “and”; a condition that tells them apart may be missing. Identical values can stand only once. Inconclusive results are not listed. Some compounds were tested as several samples or in several runs, with calls that do not always agree. Activity calls are given as the source filed them. Rule for the calls, unless noted: active = hit-call score of the fitted dose curve at least 0.9, where 1 is the maximum; inactive = score below 0.9.

Columns and labels:
[1] = ATG_NFI_CIS: Attagene CIS-FACTORIAL HepG2 Assay for human Nuclear Factor I (NFI) (AID 2282989); conditions: HepG2 cis-regulatory reporter, NFI response element transcription; actives raise or lower the signal
How it was run: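 Read-out: reporter mRNA via RT-PCR plus capillary electrophoresis with fluorescence detection. Transiently transfected HepG2 (endogenous TF activity on cis promoters), 24 h compound exposure; gain or loss of signal fitted against DMSO.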

[2] = target: Myc proto-oncogene protein (Homo sapiens) (UniProt P01106); assay: ATG_Myc_CIS: Attagene CIS-FACTORIAL HepG2 Assay for human Myelocytomatosis (Myc) Proto-Oncogene Transcription Factor (AID 2282990); conditions: HepG2, Attagene cis-reporter transcription factor activity; actives raise or lower the signal
Myc proto-oncogene protein (Homo sapiens), sequence (P01106 whole entry, looked up): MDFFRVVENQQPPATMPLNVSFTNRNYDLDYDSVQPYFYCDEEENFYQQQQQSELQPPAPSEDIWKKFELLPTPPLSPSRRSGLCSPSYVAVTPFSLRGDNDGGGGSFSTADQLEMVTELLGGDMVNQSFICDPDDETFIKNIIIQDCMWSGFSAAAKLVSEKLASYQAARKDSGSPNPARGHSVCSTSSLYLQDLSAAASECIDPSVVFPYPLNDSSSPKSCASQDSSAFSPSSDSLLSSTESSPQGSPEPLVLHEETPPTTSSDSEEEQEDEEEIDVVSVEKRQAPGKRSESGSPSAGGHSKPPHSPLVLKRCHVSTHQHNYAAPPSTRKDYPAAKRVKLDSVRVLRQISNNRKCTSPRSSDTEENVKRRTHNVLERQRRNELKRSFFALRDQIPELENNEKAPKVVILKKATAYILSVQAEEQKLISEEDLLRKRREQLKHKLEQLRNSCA
How it was run: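 DMSO-normalised, bidirectionally fitted reporter mRNA signal. HepG2 cells transfected with cis reporter constructs, treated 24 h; transcripts detected by RT-PCR, 6-FAM primer extension and CE.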

[3] = ATG_NRF2_ARE_CIS: Attagene CIS-FACTORIAL HepG2 Assay for human Nuclear Factor Erythroid 2 Related Factor 2 (NFR2) response to Antioxidant Response Elements (ARE) (AID 2282992); conditions: HepG2 Attagene ARE/NRF2 reporter, transcription factor activity; actives raise or lower the signal;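 for AC50: reporter mRNA level measured by RT-PCR and capillary electrophoresis fluorescence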
How it was run: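 Endogenous transcription factor activity in human liver HepG2 cells is tracked via a cis-element-driven reporter within a multiplexed set. mRNA induction is read by RT-PCR and capillary electrophoresis after 24 h, with DMSO as baseline.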

[4] = ATG_Oct_MLP_CIS: Attagene CIS-FACTORIAL HepG2 Assay for human Octamer-Binding Transcription Factor (Oct) (AID 2282993); conditions: HepG2 Attagene cis-factorial Oct reporter, mRNA; actives raise or lower the signal
How it was run: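 Read-out: reporter mRNA via RT-PCR plus capillary electrophoresis of 6-FAM-labelled fragments. Transiently transfected HepG2, 24 h exposure, endogenous TF activity on cis elements. Gain or loss of signal fitted relative to DMSO.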

[5] = BSK_3C_TissueFactor: BioMAP Diversity Plus: 3C Assay for Tissue Factor Biomarker Activity (AID 2282997); conditions: BioMAP 3C HUVEC, tissue factor biomarker readout; actives raise or lower the signal
How it was run: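 HUVEC, 3C system, 24 h post-dose; Tissue Factor by ELISA; bidirectional fit vs DMSO baseline.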

[6] = BSK_3C_uPAR: BioMAP Diversity Plus: 3C Assay for Urokinase-type plasminogen activator receptor (uPAR) Biomarker Activity (AID 2282998); conditions: BioMAP 3C HUVEC, uPAR biomarker ELISA; actives raise or lower the signal
How it was run: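 HUVEC primary cells; 24 h post-dose; uPAR by ELISA; gain or loss of signal fitted bidirectionally vs DMSO baseline.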

[7] = BSK_3C_VCAM1: BioMAP Diversity Plus: 3C Assay for Vascular cell adhesion molecule 1 (VCAM1) Biomarker Activity (AID 2282999); conditions: BioMAP 3C HUVEC, VCAM1 ELISA, cytokine-stimulated; actives raise or lower the signal
How it was run: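 Vascular primary endothelium (human umbilical vein) was exposed to chemicals and assayed 24 h later. VCAM-1 levels came from ELISA, with DMSO serving as baseline for bidirectional fitting.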

[8] = BSK_4H_Eotaxin3: BioMAP Diversity Plus: 4H Assay for Eotaxin 3 Biomarker Activity (AID 2283000); conditions: primary human endothelial cells (HUVEC); actives raise or lower the signal;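 note: CCL26 protein level quantified by ELISA in parallel with SRB cytotoxicity check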
How it was run: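 Readout is Eotaxin-3 (CCL26) level by ELISA in primary human umbilical vein endothelial cells harvested 24 h after chemical exposure; activity fitted in both directions against DMSO control.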

[9] = read-out: Intercellular Adhesion Molecule 1 (ICAM1), ICAM1 (gene 3383); assay: BSK_3C_ICAM1: BioMAP Diversity Plus: 3C Assay for Intercellular Adhesion Molecule 1 (ICAM1) Biomarker Activity (AID 2283003); conditions: primary human endothelial cells (HUVEC); actives raise or lower the signal
How it was run: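 Using DMSO as baseline, bidirectional curve fitting was applied to ICAM-1 ELISA signals from HUVEC in the 3C system, measured 24 h after compound addition.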

[10] = BSK_3C_Proliferation: Cell Proliferation Assessment in the BioMAP Diversity Plus: 3C Assay (AID 2283006); conditions: primary human endothelial cells (HUVEC)
How it was run: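 Measured here: sulforhodamine B (0.1%) staining of TCA-fixed sub-confluent umbilical vein endothelial cultures 48 h post-dosing, absorbance 560 nm. DMSO served as negative control and baseline; both signal gain and loss were modelled.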

[11] = target: Peroxisome proliferator-activated receptor gamma (Homo sapiens) (UniProt P37231); assay: ATG_PPARg_TRANS: Attagene TRANS-FACTORIAL HepG2 Assay for human Peroxisome Proliferator-activated Receptor-gamma (PPARg) (AID 2283007; active = hit-call score of the fitted dose curve at least 0.9, where 1 is the maximum)
Peroxisome proliferator-activated receptor gamma (Homo sapiens), sequence (P37231 whole entry, looked up, the tested form may be a part): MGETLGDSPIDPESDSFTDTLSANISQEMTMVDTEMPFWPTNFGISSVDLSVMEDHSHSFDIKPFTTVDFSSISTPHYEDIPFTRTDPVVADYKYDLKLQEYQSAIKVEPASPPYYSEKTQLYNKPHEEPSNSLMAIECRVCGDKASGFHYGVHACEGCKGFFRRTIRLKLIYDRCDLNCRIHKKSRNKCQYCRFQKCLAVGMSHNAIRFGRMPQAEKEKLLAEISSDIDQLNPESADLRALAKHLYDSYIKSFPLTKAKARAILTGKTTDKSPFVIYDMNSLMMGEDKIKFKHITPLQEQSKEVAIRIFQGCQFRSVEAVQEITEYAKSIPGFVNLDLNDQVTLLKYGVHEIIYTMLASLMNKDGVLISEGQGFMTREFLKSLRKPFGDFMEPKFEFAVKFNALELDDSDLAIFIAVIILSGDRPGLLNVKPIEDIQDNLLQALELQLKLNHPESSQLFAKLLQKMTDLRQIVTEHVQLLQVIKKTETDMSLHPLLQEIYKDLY
How it was run: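 Read-out: reporter mRNA induction, detected by fluorescence after RT-PCR and capillary electrophoresis. Transiently transfected human HepG2 liver cells carrying a chimeric NR-Gal4 construct were dosed for 24 h; activity was fitted upward relative to DMSO.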

[12] = target: Nuclear receptor subfamily 1 group I member 2 (Homo sapiens) (UniProt O75469); assay: ATG_PXR_TRANS: Attagene TRANS-FACTORIAL HepG2 Assay for human Pregnane X Receptor (PXR) (AID 2283008; active = hit-call score of the fitted dose curve at least 0.9, where 1 is the maximum)
Nuclear receptor subfamily 1 group I member 2 (Homo sapiens), sequence (O75469 whole entry, looked up, the tested form may be a part): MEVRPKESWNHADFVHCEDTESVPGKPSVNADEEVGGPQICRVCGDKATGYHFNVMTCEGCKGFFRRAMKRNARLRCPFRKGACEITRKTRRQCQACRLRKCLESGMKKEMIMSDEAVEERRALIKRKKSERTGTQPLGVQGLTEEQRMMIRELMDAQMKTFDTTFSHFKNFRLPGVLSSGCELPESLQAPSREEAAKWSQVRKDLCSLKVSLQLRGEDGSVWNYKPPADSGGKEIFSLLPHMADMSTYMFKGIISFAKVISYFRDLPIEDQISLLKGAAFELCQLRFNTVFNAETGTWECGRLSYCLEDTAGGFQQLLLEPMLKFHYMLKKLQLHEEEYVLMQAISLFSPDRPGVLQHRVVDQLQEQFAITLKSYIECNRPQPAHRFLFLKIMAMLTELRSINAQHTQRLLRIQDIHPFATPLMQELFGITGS
How it was run: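 HepG2 transfected (FuGene 6) with GAL4-UAS reporter units + PXR-Gal4 chimera; dosed 24 h. Total RNA → oligo(dT) RT → PCR → 6-FAM primer extension → HpaI cut → CE. Gain-of-signal vs DMSO.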

[13] = target: human RAR-related Orphan Receptor beta (RORb), RORB (gene 6096) (UniProt Q92753); assay: ATG_RORb_TRANS: Attagene TRANS-FACTORIAL HepG2 Assay for human RAR-related Orphan Receptor beta (RORb) (AID 2283010; active = hit-call score of the fitted dose curve at least 0.9, where 1 is the maximum)
human RAR-related Orphan Receptor beta (RORb), RORB (gene 6096), sequence (Q92753 whole entry, looked up, the tested form may be a part): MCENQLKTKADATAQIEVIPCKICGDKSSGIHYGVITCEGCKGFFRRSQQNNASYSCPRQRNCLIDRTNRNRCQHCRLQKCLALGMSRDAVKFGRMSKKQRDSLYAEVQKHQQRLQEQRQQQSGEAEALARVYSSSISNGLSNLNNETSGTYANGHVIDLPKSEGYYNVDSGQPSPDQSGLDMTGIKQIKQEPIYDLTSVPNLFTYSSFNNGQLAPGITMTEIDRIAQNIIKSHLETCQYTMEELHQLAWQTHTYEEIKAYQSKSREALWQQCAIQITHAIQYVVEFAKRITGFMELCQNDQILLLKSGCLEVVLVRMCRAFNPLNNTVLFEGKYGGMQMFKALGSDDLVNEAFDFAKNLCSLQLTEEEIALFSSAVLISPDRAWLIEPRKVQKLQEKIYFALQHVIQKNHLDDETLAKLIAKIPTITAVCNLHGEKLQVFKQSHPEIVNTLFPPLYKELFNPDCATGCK
How it was run: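 Multiplexed transcription-factor reporter assay: HepG2 cells transiently carrying NR-Gal4/GAL4-UAS constructs, 24 h treatment, mRNA quantified by RT-PCR plus capillary electrophoresis fluorescence; activity scored as induction over DMSO.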

[14] = ATG_NF_kB_CIS: Attagene CIS-FACTORIAL HepG2 Assay for human Nuclear Factor Kappa B (NF-kB) (AID 2282991); conditions: HepG2 Attagene cis-factorial NF-kB reporter mRNA; actives raise or lower the signal
How it was run: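 Read-out: reporter transcript levels quantified by RT-PCR plus capillary electrophoresis of 6-FAM-labelled, HpaI-cut fragments. Transfected HepG2 cells, 24 h compound exposure, endogenous NF-kB-driven cis element; gain or loss scored versus DMSO.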

[15] = target: human Retinoic Acid Receptor gamma (RARg), RARG (gene 5916) (UniProt P13631); assay: ATG_RARg_TRANS: Attagene TRANS-FACTORIAL HepG2 Assay for human Retinoic Acid Receptor gamma (RARg) (AID 2283009; active = hit-call score of the fitted dose curve at least 0.9, where 1 is the maximum)
human Retinoic Acid Receptor gamma (RARg), RARG (gene 5916), sequence (P13631 whole entry, looked up, the tested form may be a part): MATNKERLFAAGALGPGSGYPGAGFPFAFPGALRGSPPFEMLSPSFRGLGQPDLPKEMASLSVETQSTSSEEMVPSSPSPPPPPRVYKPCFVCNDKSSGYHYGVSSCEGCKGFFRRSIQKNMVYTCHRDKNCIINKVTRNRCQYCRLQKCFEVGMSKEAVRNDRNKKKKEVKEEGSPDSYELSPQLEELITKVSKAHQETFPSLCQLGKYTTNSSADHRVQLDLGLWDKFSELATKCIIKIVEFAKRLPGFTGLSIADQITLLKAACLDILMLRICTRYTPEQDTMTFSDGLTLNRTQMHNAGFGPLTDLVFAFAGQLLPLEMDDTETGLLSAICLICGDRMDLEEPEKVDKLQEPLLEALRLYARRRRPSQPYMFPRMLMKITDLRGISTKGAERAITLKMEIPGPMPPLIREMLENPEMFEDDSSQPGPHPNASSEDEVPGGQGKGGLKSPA
How it was run: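 Gain-of-signal relative to DMSO is reported from fluorescent capillary electrophoresis of RT-PCR reporter products. These came from HepG2 cells expressing transfected RARg-GAL4 chimeras with UAS reporters, harvested 24 h after dosing.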

[16] = target: human Peroxisome Proliferator-activated Receptor alpha (PPARa), PPARA (gene 5465) (UniProt Q07869); assay: ATG_PPARa_TRANS: Attagene TRANS-FACTORIAL HepG2 Assay for human Peroxisome Proliferator-activated Receptor alpha (PPARa) (AID 2283001; active = hit-call score of the fitted dose curve at least 0.9, where 1 is the maximum)
human Peroxisome Proliferator-activated Receptor alpha (PPARa), PPARA (gene 5465), sequence (Q07869 whole entry, looked up, the tested form may be a part): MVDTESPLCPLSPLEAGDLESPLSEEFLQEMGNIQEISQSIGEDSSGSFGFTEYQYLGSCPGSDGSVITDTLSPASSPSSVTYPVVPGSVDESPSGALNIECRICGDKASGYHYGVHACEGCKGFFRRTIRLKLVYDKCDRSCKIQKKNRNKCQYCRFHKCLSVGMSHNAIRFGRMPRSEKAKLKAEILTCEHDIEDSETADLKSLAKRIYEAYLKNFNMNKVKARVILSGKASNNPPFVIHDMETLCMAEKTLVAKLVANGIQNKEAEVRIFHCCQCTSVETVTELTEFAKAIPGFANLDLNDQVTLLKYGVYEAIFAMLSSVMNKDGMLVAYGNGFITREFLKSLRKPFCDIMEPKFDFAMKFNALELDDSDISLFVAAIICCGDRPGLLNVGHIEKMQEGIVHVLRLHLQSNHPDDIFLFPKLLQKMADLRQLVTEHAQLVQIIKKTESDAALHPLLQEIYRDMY
How it was run: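 Exposure: 24 h, transiently transfected HepG2 cells. Endpoint: GAL4-UAS reporter mRNA, RT-PCR with capillary electrophoresis fluorescence. Baseline: DMSO; increases fitted.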

[17] = target: human Peroxisome Proliferator-activated Receptor delta (PPARd), PPARD (gene 5467) (UniProt Q03181); assay: ATG_PPARd_TRANS: Attagene TRANS-FACTORIAL HepG2 Assay for human Peroxisome Proliferator-activated Receptor delta (PPARd) (AID 2283002; active = hit-call score of the fitted dose curve at least 0.9, where 1 is the maximum)
human Peroxisome Proliferator-activated Receptor delta (PPARd), PPARD (gene 5467), sequence (Q03181 whole entry, looked up, the tested form may be a part): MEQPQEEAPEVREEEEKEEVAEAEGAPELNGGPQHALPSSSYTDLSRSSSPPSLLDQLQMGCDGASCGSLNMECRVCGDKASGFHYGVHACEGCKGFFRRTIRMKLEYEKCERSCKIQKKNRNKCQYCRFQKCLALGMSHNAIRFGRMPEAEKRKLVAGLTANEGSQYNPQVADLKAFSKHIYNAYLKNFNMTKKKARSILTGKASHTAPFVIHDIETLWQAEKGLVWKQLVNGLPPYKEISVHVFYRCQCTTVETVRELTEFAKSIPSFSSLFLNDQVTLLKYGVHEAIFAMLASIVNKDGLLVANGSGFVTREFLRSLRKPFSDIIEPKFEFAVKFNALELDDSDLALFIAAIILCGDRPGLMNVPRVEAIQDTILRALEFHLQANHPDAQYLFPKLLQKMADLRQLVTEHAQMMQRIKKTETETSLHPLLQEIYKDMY
How it was run: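 Measured quantity: GAL4-UAS reporter transcript induction in HepG2 after 24 h chemical dosing, with NR-Gal4 chimeras supplied by transient transfection. Detection by RT-PCR and capillary electrophoresis; upward fit against DMSO.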

[18] = target: Cellular tumor antigen p53 (Homo sapiens) (UniProt P04637); assay: ATG_p53_CIS: Attagene CIS-FACTORIAL HepG2 Assay for human p53 Transcription Factor (AID 2282994); conditions: HepG2 p53 cis-element reporter, Attagene mRNA; actives raise or lower the signal
Cellular tumor antigen p53 (Homo sapiens), sequence (P04637 whole entry, looked up, the tested form may be a part): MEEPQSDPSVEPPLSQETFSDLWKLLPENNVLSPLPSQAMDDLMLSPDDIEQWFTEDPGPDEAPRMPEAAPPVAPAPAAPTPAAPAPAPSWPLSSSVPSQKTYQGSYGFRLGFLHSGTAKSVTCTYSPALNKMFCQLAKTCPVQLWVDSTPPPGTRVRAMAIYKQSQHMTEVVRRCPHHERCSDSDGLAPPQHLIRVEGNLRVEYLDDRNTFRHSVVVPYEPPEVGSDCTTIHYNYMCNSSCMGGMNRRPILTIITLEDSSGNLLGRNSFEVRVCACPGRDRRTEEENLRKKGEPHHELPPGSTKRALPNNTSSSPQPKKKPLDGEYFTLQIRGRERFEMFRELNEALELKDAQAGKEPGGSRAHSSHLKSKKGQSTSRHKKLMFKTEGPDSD
How it was run: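 Steps: transfect HepG2 with multiplexed cis reporter constructs; dose chemicals 24 h; extract RNA, reverse-transcribe, PCR-amplify reporter sequences; FAM-label, HpaI-digest, resolve fragments by CE. Activity fitted both directions relative to DMSO.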

C/C=C/C=C/C(=O)O
outcome [1]: inactive
outcome [2]: inactive
outcome [3]: inactive
outcome [4]: inactive
outcome [5]: inactive
outcome [6]: inactive
outcome [7]: inactive
outcome [8]: inactive
outcome [9]: inactive
outcome [10]: inactive
outcome [11]: inactive
outcome [12]: inactive
outcome [13]: inactive

CCCC(=O)O
outcome [1]: inactive
outcome [2]: inactive
outcome [14]: inactive
outcome [3]: inactive
outcome [4]: inactive
outcome [5]: inactive
outcome [6]: inactive
outcome [7]: inactive
outcome [8]: inactive
outcome [9]: inactive
outcome [10]: inactive
outcome [12]: inactive
outcome [15]: inactive

CC(=O)[C@@]1(O)CC[C@H]2[C@@H]3CCC4=CC(=O)CC[C@]4(C)[C@H]3CC[C@@]21C
outcome [1]: inactive
AC50 [14]: 20.4 µM (active) and 51.9 µM (active)
outcome [14]: inactive
outcome [3]: inactive
outcome [4]: inactive
outcome [5]: inactive
outcome [6]: inactive
outcome [7]: inactive
outcome [8]: inactive
outcome [16]: inactive
outcome [17]: inactive
outcome [9]: inactive
outcome [10]: inactive
outcome [12]: inactive

CN(C)C(=O)NC1(c2ccccc2)CCN(CC[C@@]2(c3ccc(F)c(F)c3)CN(C(=O)c3ccccc3)CCO2)CC1
outcome [1]: inactive
outcome [2]: inactive
AC50 [3]: 40.8 µM (active)
AC50 [4]: 100 µM (active)
AC50 [18]: 100 µM (active)
outcome [5]: inactive
outcome [6]: inactive
outcome [7]: inactive
outcome [8]: inactive
outcome [17]: inactive
outcome [9]: inactive
outcome [10]: inactive
outcome [11]: inactive
AC50 [12]: 1.13 µM (active)
